Measured values from PubChem BioAssay (NCI).
About 83,000 compounds went through this panel and 20% of them were active in at least one assay; those are over-represented in the sample as a whole.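 Each cell line was grown in a 96-well plate and treated with one concentration of compound for 48 hours. Values below 10 were considered active.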 A number with no mark means an inactive call. Active and inactive are the calls of the source.

Each molecule was assayed on SK-OV-3 ovarian (assay: NCI-60 one-dose screen, 48 h (100 = growth as untreated, 0 = no growth, -100 = all killed)). Details: 10 µM unless noted.
Method: Growth inhibition of the SK-OV-3 human tumor cell line is measured as a screen for anti-cancer activity. Cells are grown in 96 well plates and exposed to the test compound for 48 hours. Compounds are tested at a single concentration, which is 10^-5 M for most compounds. The reported endpoint is percent growth (GI% or GIPRCNT), where numbers from 0 - 100% represent growth inhibition, and numbers from -100% - 0 represent cell death. For example, a value of 40 represents 60% growth inhibition. A value of 0 means no net growth occurred over the course of the experiment. A value of -40 indicates 40% of cells at the beginning of the experiment died by the end of the experiment. A value of -100 means all cells are dead at the end of the experiment.
NCI-60 Human Tumor Cell Lines Screen was performed using the standard one-dose NCI protocol, which is described in more detail at https://dtp.cancer.gov/discovery_development/nci-60/default.htm.
Compounds with GIPRCNT values below 10 were considered active. Activity score was based on GIPRCNT using the following formula: […]
Score is 0 for GIPRCNT values of 100 or above, 50 for GIPRCNT values of 0, and 100 for GIPRCNT values of -100.

| Structure (SMILES) | growth |
| --- | --- |
| C(=N/Nc1ncc(-c2cc3cc(-c4ccccc4)ccc3o2)s1)/c1cccs1 | 113% |
| O=C(CN1C(=O)/C(=C/c2ccc(Cl)cc2)SC1=S)NCCCN1CCOCC1 | 97.8% |
| CC(=O)c1cc2c(N)c(C(=O)Nc3cccc(F)c3C)sc2nc1C | 53.8% |
| Cc1cc(C)nc(SC2=C(Nc3ccc(O)cc3)C(=O)N(Cc3ccccc3)C2=O)n1 | 94.3% [40 µM] |
| COc1cccc2c1C(=O)c1c(O)c3c(c(O)c1C2=O)C[C@](O)(C(=O)CO)C[C@H]3O[C@@H]1C[C@@H](NC(=O)CCCN(C)C2(c3ccc(F)cc3)CC3CCC2C3)[C@H](O)[C@@H](C)O1 (stereo not given in full) | 84.4% |
| Cn1c(NCCc2ccc(O)c(O)c2)nc2c1c(=O)n(Cc1ccc(Br)cc1)c(=O)n2C | 75.5% |
| COc1cc2c(cc1-c1c(C)noc1C)ncc1nc(C3CCOCC3)n([C@H](C)COC(F)F)c12 | 1.35% (active) |
| CN1CCN(c2ccc3nc(-c4ccc(OCCCCN5CCN(CCCCN6C(=O)c7cccc8cccc(c78)C6=O)CC5)cc4)[nH]c3c2)CC1 | 89.3% |
| C=CCSSc1ncnc2c1ncn2C1OC(CO)C(O)C1O (stereo not given) | 7.46% (active) |
| COc1ccc(-c2n[nH]nc2-c2csc3ccccc23)cc1OC | 14.2% |
| O=C(COc1ccc(/C=C2\CSc3ccccc3C2=O)cc1)Nc1nccs1 | 127% |
| CCOc1cc2ncc(C#N)c(Nc3ccc(OCc4cccc(F)c4)c(Cl)c3)c2cc1NC(=O)CC1CCSS1 (stereo not given) | -93.6% (active) |
| CCCc1cc(=O)n2c(C(=O)Nc3cccc(C(=O)OCC)c3)c(C(=O)Nc3ccc(F)cc3)sc2n1 | 62.2% [30 µM] |
| N#CCCN=Nc1c(O)[nH]c2ccc(F)cc12 | 100% |
| N#CN1CCC[C@H]1C(=O)N1CCc2c(-c3[nH]nc4ncccc34)cccc21 | -1.17% (active) |
| COc1cc(/C=C/c2cc(O)c3cc(C(C)=O)c(=O)oc3c2)cc2c1O[C@]1(C)CC[C@@H](O)C(C)(C)[C@H]1C2 | 64.2% |
| Cc1cc(N2CCN(c3ccnc4cc(Cl)ccc34)CC2)nc(N2CCOCC2)n1 | 88.3% |
| CCCCC(=O)OCC1OC(n2cnc3c(=S)nc[nH]c32)C(OC(=O)CCCC)C1OC(=O)CCCC (stereo not given) | 19.3% |
| C=CC(=O)Nc1cccc(-c2nc(SC)nc(Nc3ccccc3OC)c2C#N)c1 | 91.8% |
| COc1nc2c(c(=O)n1C)CN(Cc1ccccc1)C=N2 | 87.3% |

| Structure (SMILES) | growth |
| --- | --- |
| CS(=O)(=O)c1ccc(-n2nc(-c3ccc(Br)cc3)c3ccccc3c2=O)cc1 | 94.3% |
| COc1ccc(-n2nc(C)c3c(Oc4ccc(NC(=O)Nc5c(Cl)cccc5Cl)cc4)ncnc32)cc1 | 89% |
| Cc1ccc2c(c1)C(=O)/C(=C/c1cccc(OCC(=O)c3ccc(Cl)cc3)c1)CS2 | 115% |
| COc1ccccc1Nc1nc(-c2cc3cccc(C(F)(F)F)c3oc2=O)cs1 | 31.3% |
| FC(F)(F)c1ccc(-c2cn3nc(-c4c[nH]c5ccc(Br)cc45)sc3n2)cc1 | 92.7% |
| Nc1nc2ncc(CCNc3ccc(C(=O)O)cc3)nc2c(=O)[nH]1 | 115% |
| O=Nc1c(O)c(Cl)cc2ccccc12 | 81.4% |
| COc1cccc(-c2nc3sccn3c2-c2ccnc(NCCCNS(=O)(=O)c3cccc(Cl)c3)c2)c1 | 67.7% |
| COc1ccc(/C=C\c2cc(OC)c(OC)c(OC)c2)cc1OCC(=O)Nc1ccc2nc(C)sc2c1 | 78.5% |
| C=CCSSC1N=CNc2nc[nH]c21 (stereo not given) | 8.8% (active) |
| Cc1cc(C)c2nc3nc(C)cc(C)c3c(N)c2c1 | 25.4% |
| CN(C)CCCNc1c2ccccc2nc2ccccc12 | 95.8% |
| CN(C)c1ccc(N=Nc2ccccn2)c(O)c1 | 19.5% |
| COc1ccc(/C=C\c2cc(OC)c(OC)c(OC)c2)cc1OC(=O)c1cccc(Cn2cc(CCOC(=O)[C@H](N)Cc3cn(C)c4ccccc34)nn2)c1 | 34.7% |
| c1ccc(-c2cc3n4c(-c5ccccc5)nn(-c5ccccc5)c4cnc-3n2)cc1 | 63.8% |
| CC(C)C1=C[C@@]23CC[C@@H]4[C@](C)(CCC[C@@]4(C)C(=O)N4CCCNCC4)[C@H]2C[C@@H]1[C@H]1C(=O)CCC(=O)[C@H]13 | 107% |
| Nc1ccc(S(=O)(=O)O)c2ccc(N=Nc3ccc(N=Nc4ccc(S(=O)(=O)O)cc4)c4ccccc34)c(O)c12 | 96% |
| CC[C@H]1OC(=O)[C@H](C)[C@@H](O[C@H]2C[C@@](C)(OC)[C@@H](O)[C@H](C)O2)[C@H](C)[C@@H](O[C@@H]2O[C@H](C)C[C@H](N(C)C)[C@H]2O)[C@](C)(O)C[C@H](C)CN(C)[C@H](C)[C@@H](O)[C@]1(C)O | 97.4% |
| Cc1nc2c3c(-c4ccccc4)c(-c4ccccc4)oc3ncn2n1 | 93% |
| CC(=O)c1cc(C(=O)c2ccc3c(c2)Sc2ccccc2N3)n2ccccc12 | 9.84% (active) |
